Bioassay records (PubChem)
A selection: hits, their analogues and other compounds. The true share with any hit is near 21%.
AMA1 RON2 block: AMA1-RON2 (P. falciparum) interaction inhibition; AlphaScreen AMA1-biotinylated RON2 peptide binding; Potency, µM (doses to about 58.2 µM), for inactives: at the highest dose activity change, negative = inhibition, usual class: inhibitors; 0.2% of 360,000 active; AID 720542;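 further: potency means the concentration at half of the fitted maximal effect; 0% = vehicle wells and -100% = peptide control; nearly all actives have a fitted effect of over 45% in size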
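AMA1 (3D7) with his tag at 25 nM final met compounds first, then biotinylated RON2 peptide at 25 nM; detection used donor plus acceptor beads, 10 µg/mL apiece, read by AlphaScreen after 30 min at room temperature.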
Pf growth 48h: inhibits P. falciparum growth in the first generation, 48 h | P. falciparum luciferase growth in erythrocytes, 48 h | Potency, µM (doses to about 28.7 µM), inactives show at the highest dose activity change, negative = inhibition, hits mostly inhibitors | 5.9% of 310,000 active; further: potency means the concentration at half of the fitted maximal effect; on the % scale 0 is the no-effect control and ±100 the full control effect
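In quantitative HTS format, infected erythrocytes bearing luciferase-reporter parasites were treated for a single generation at 37 C. Luminescence after adding detection reagent served as the growth measure.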
CHX counter: affects cycloheximide protein synthesis inhibition readout, counter-screen; cell reporter, cycloheximide protein synthesis inhibition counterscreen; max response, %; 12% of 300,000 active; in the data active means max response mostly above about 13%, no sharp cut-off; inactive means mostly below about 14%; further: read at 38.3 µM for the half of the compounds with a filed dose; 0% is about no effect
HCV inhibitor: inhibitors of hepatitis C virus infection | 3.4% of 340,000 active | Potency, µM (top dose mostly 41.8 µM), inactives show at the highest dose activity change, negative = inhibition, actives largely listed as inhibitors | AID 651820 | Huh7.5.1 HCVcc-Cre infection, luciferase reporter, 44 h; further: potency means the concentration at half of the fitted maximal effect; on the % scale 0 is the no-effect control and ±100 the full control effect
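A cell-based infection assay in which seeded cells (1,000 per well) receive test compound after 4 h, are inoculated with HCVcc-Cre at approximately 0.5 moi, and are incubated 44 h before luminescence detection.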
Shiga toxin inh: inhibitors of Shiga toxin in Vero cells | Vero cells, Shiga toxin protein synthesis inhibition reporter | inhibition, % at 38.7 µM | 9.2% of 290,000 active; in the data active means inhibition mostly above about 28%, no sharp cut-off; inactive means mostly below about 43%; further: 0% is about no effect
Pf growth 96h: P. falciparum growth inhibition at 96 hour, primary screen for plastid delayed-death inhibitors | P. falciparum luciferase reporter growth, 96 h | 6.9% of 320,000 active | Potency, µM (doses to about 28.7 µM), without a hit: at the highest dose activity change, negative = inhibition, hits mostly inhibitors; further: potency means the concentration at half of the fitted maximal effect; on the % scale 0 is the no-effect control and ±100 the full control effect
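Readout is luminescence from an integrated firefly luciferase in P. falciparum. Red cells, 2% hematocrit and 0.05% parasitemia final, were cultured with compound through two parasite generations (96 hours) at 37 C, 5% CO2.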
An asterisk follows results filed as active; ? = inconclusive; · = no result given; [ ] = remark or other dose. Unless noted, the call rests on the fitted dose curve; in most records, active means well fitted curve in the direction sought with a large enough effect; inconclusive means small, poorly fitted or top-dose-only effect, or another doubt; inactive means no such curve, though single readings can be large; an effect the other way counts as inactive or inconclusive.

SMILES	AMA1 RON2 block	Pf growth 48h	CHX counter	HCV inhibitor	Shiga toxin inh	Pf growth 96h
CCOc1ccc(NC(=O)Nc2cccn(Cc3ccccc3)c2=O)cc1	-18%	-15%	31*	10µM*	33	?
O=C(Nc1ccc(Cl)cc1)/C(=C/c1cccc(O)c1)c1nc2ccccc2s1	-6%	9.3µM*	95*	13µM*	154*	4.1µM*
CC(NC(=O)C1CCC(C(C)(C)C)CC1)C(c1ccccc1)N1CCOCC1 (stereo not given)	35%	?	-1	19%	-2	10µM*
Cc1cc(Oc2ccccc2)nc(SCC(N)=O)n1	0%	?	-1	20%	-14	·
O=C(CSc1ncnc2ccccc12)c1ccc2c(c1)OCCO2	34%	129%	46*	?	185*	52%
CCn1ncc([N+](=O)[O-])c1C(=O)Nc1ccc(C(=O)N2CCCCC2)cc1	18%	-1%	-4	-2%	-6	-27%
COc1ccccc1N(C1=NCCCS1)S(=O)(=O)c1ccc(C(C)(C)C)cc1	-16%	?	-1	?	6	20%
Cc1ccc(N2C(=O)CC(Cc3cccc(C)c3)C2=O)cc1 (stereo not given)	6%	10%	6	15%	7	0.29µM*
COc1ccc(-n2nc3c(N4CCC(C(=O)NCCc5ccccc5C)CC4)nnc(C)c3c2C)cc1	-2%	-11%	-6	?	-7	-1%
Cc1ccc(C(=O)Nc2ncn[nH]2)cc1	62%	27%	-2	12%	-15	?
CN(C)c1nc(-c2ccccn2)nnc1-c1ccccc1	9%	·	2	?	-28	2.1µM*
CCOc1ccc(NC(=O)Nc2cc(C(C)C)ccc2C)cc1	·	-16%	2	·	4	3%
CCCOC(=O)c1ccc(-c2ccc(C=O)o2)cc1	3%	227%	44*	42%	139*	?
O=C1c2cccc3cccc(c23)C(=O)N1CC1CCN(CC(O)COc2ccc3ccccc3c2)CC1 (stereo not given)	?	-4%	72*	7.9µM*	128*	1%
CCOC(=O)c1c(C)sc2c1N(C(=O)CCl)c1cc(Cl)ccc1S2	1%	?	-5	?	-19	15µM*
CCn1c(SCC(=O)c2cc(C)ccc2C)nc2cc(S(=O)(=O)N3CCOCC3)ccc21	-8%	?	1	?	2	7.4µM*
COc1cccc(CNS(=O)(=O)c2ccc3c(c2)CC(C)N3C(=O)C2CC2)c1 (stereo not given)	1%	4%	22	?	17	10%
COc1ccc(NC(=O)c2cc(-c3ccccc3Cl)no2)cc1	-1%	33%	32*	-21%	69*	62%
Cc1nc2cc(NC(=O)NC(C)(C)C)ccc2n1C	2%	0%	18*	3%	34	10%
Cc1nc(NCc2ccc(S(N)(=O)=O)cc2)c2c(C)c(C)sc2n1	1%	?	-1	-30%	-3	12%
N#CC(=C(O)CN1CCN(c2ccccc2F)CC1)c1nc(-c2ccccc2)cs1	67%	·	·	2%	·	·
CC[C@@H]1CC2=C(C(=O)OC(C)(C)O2)[C@@H](c2ccc(Cl)cc2)O1	1%	·	·	·	·	·
COc1ccccc1CNC(=O)c1cccc(N(C)C)c1	0%	2%	16	-5%	29	·
COc1ccc(NC(=O)c2[nH]c(C)c(C(C)=O)c2C)cc1S(=O)(=O)N1CCOCC1	28%	4%	-3	?	-2	0%
CC1Cc2ccccc2N1C(=O)CCN1C(=O)C2C3C=CC(C3)C2C1=O (stereo not given)	-10%	8%	14	-13%	2	9%
CCOC(=O)c1cnc2c(C)cccc2c1NCc1ccco1	-1%	?	24*	11µM*	37*	?
C=CCN(C(=O)C1CC(=O)N(C2CCCC2)C1)c1nc(-c2ccc(S(C)(=O)=O)cc2)cs1 (stereo not given)	6%	?	·	?	·	53%
Cn1ncc2c(Nc3ccc(Br)cc3)nc(Nc3ccc(Br)cc3)nc21	7%	2.1µM*	-4	?	1	9.3µM*
CC(C)[C@@H](C(=O)NC1CCCC1)N1C(=O)N2CCc3c([nH]c4ccccc34)[C@@]2(C)C1=O	-16%	-46%	-2	?	-6	?
